Results reported in the supplement of paper PMC6555819.

Key:
Assay in all cases: PBM binding z-score (relative to random genomic background probes); higher = stronger binding; sequences stand for … in GC…GCGATTGACAGCGTAGAATGAAGG
[1] = test system: FXR:RXRa (NR concentration 270 nM, RXRa partner concentration 90 nM)
In short: (§1)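 Random background probes are the reference for binding z-scores. These scores derive from regression-normalized fluorescence on custom Agilent 4×180K protein-binding microarrays incubated 1 h with ligand-free nuclear receptor dimers. Binding was detected with antibodies against each partner (one per run).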

[2] = test system: LXRa:RXRa (NR concentration 270 nM, RXRa partner concentration 90 nM)
In short: as §1

[3] = test system: LXRa homodimer (NR concentration 270 nM)
In short: as §1

[4] = test system: LXRb:RXRa (NR concentration 270 nM, RXRa partner concentration 90 nM)
In short: as §1

[5] = test system: LXRb homodimer (NR concentration 270 nM)
In short: as §1

[6] = test system: PPARa:RXRa (NR concentration 270 nM, RXRa partner concentration 90 nM)
In short: as §1

[7] = test system: PPARg:RXRa (NR concentration 180 nM, RXRa partner concentration 90 nM)
In short: as §1

[8] = test system: PPARg:RXRa 270nM:90nM, anti-RXR (NR concentration 270 nM, RXRa partner concentration 90 nM)
In short: as §1

[9] = test system: PPARg:RXRa 30nM:10nM, anti-RXR (NR concentration 30 nM, RXRa partner concentration 10 nM)
In short: as §1

[10] = test system: PPARg:RXRa 90nM:30nM, anti-RXR (NR concentration 90 nM, RXRa partner concentration 30 nM)
In short: as §1

[11] = test system: PPARg:RXRa DBDmut IVT, anti-RXR (DBD mutation: RXRa K156A/R161A, NR concentration 270 nM, RXRa partner concentration 90 nM)
In short: as §1

[12] = test system: PPARg:RXRa IVT, anti-PPARg (NR concentration 270 nM, RXRa partner concentration 90 nM)
In short: as §1

[13] = test system: PPARg DBDmut:RXRa IVT, anti-PPARg (DBD mutation: PPARg1 K132A/R137A, NR concentration 270 nM, RXRa partner concentration 90 nM)
In short: as §1

[14] = test system: PPARg DBDmut IVT, anti-PPARg (DBD mutation: PPARg1 K132A/R137A, NR concentration 270 nM)
In short: as §1

[15] = test system: PPARg homodimer (NR concentration 180 nM)
In short: as §1

[16] = test system: PXR:RXRa (NR concentration 270 nM, RXRa partner concentration 90 nM)
In short: as §1

[17] = test system: PXR homodimer (NR concentration 270 nM)
In short: as §1

[18] = test system: RARa:RXR (NR concentration 270 nM, RXRa partner concentration 90 nM)
In short: as §1

[19] = test system: RARa homodimer (NR concentration 270 nM)
In short: as §1

[20] = test system: RARb:RXRa (NR concentration 270 nM, RXRa partner concentration 90 nM)
In short: as §1

Row | Sequence | PBM binding z-score [1] | PBM binding z-score [2] | PBM binding z-score [3] | PBM binding z-score [4] | PBM binding z-score [5] | PBM binding z-score [6] | PBM binding z-score [7] | PBM binding z-score [8] | PBM binding z-score [9] | PBM binding z-score [10] | PBM binding z-score [11] | PBM binding z-score [12] | PBM binding z-score [13] | PBM binding z-score [14] | PBM binding z-score [15] | PBM binding z-score [16] | PBM binding z-score [17] | PBM binding z-score [18] | PBM binding z-score [19] | PBM binding z-score [20]
1 | CCTACTGGGCCACGAAAGTTCATTGATTCAGTGA | 0.912 | 3.67 | 4.62 | 1.82 | -0.000733 | 2.69 | 2.47 | 2.77 | 0.297 | 1.86 | 6.16 | 5.56 | 0.407 | 0.518 | 1.35 | 4.97 | 6.21 | 2.03 | -0.507 | 2.72
2 | ATCGAAAGGTTGAGGTGAGTATAGAGAAAGGGAA | 0.898 | 0.95 | -0.00942 | 0.744 | 0.158 | 1.86 | 0.625 | 0.616 | 0.531 | 0.337 | -0.0233 | 1.04 | 1.15 | 1.07 | 0.793 | 0.751 | 0.241 | 1.37 | 0.673 | 1.79
3 | CCTGCTAGGTCAATGGTCAGCTAGAGCAGCTCGC | 2.73 | 1.95 | -0.206 | 1.03 | -0.0711 | 3.04 | 4.26 | 5.05 | 2.14 | 4.51 | 4.03 | 3.86 | -0.82 | -0.691 | 1.03 | 0.552 | -0.638 | 1.5 | -0.363 | 3.71
4 | GCATATAGGTAATACAAGGTGAAAGCCCGATTGT | 1.68 | 1.95 | 0.224 | 0.494 | -0.242 | 1.56 | 1.34 | 1.08 | 0.375 | 0.952 | 4.04 | 3.27 | 1.21 | 0.358 | 0.757 | 0.437 | -0.12 | 0.973 | 0.0827 | 0.234
5 | ATATGTAGGTTAAGGTTCATTCAGGTTGGTTCGC | 3.46 | 3.69 | 3.61 | 3.2 | 0.826 | 5.83 | 10.6 | 9.42 | 8.81 | 10.9 | 7.08 | 7.48 | 4.12 | 3.24 | 3.29 | 4.08 | 5.13 | 3.48 | 1.87 | 2.21
6 | CGAACGAGGGCATGAGTTTATAGCAAATGCCGAT | 0.448 | 0.306 | -0.244 | 0.294 | -1.03 | 1.43 | 1.45 | 1.38 | 0.138 | 0.962 | 3.26 | 2.5 | 0.366 | -0.357 | 0.413 | 1.65 | 1.18 | 0.678 | -0.149 | 2.11
7 | TAGCCTAGGTCAGATCGGGACAGTATACGCTATA | 3.31 | 1.3 | -0.0323 | 1.07 | -0.146 | 1.82 | 0.86 | 0.922 | 0.0788 | 0.727 | 0.601 | 1.73 | -0.45 | -0.46 | 0.479 | 1.74 | -0.545 | 1.11 | -0.615 | 3.11
8 | ATATGTAGGTTACATCCGGGTCATTCCGGCTATG | 1.93 | 4.16 | 1.81 | 2.68 | 0.955 | 4.37 | 5.96 | 5.25 | 2.7 | 4.37 | 7.45 | 7.39 | 4.71 | 3.42 | 2.43 | 3.36 | 1.56 | 3.56 | 0.832 | 2.14
9 | ATCTCTAGGTAAACGTTCAGTGAATCCCGAGGAT | -0.236 | -0.144 | -0.301 | -0.282 | 0.657 | 0.613 | 1.14 | 2.17 | 1.01 | 1.75 | 3.11 | 2.05 | 0.531 | 0.761 | 0.198 | -0.434 | -0.237 | -0.544 | -0.155 | 0.26
10 | CCTAGGAGGACAGAAGGTCAGAGCTGTCCGCTTT | 1.3 | 1.59 | 0.0675 | 1.11 | -0.837 | 1.93 | 0.741 | 2.08 | -0.108 | 1.7 | 0.0548 | 0.781 | -1.45 | -0.918 | 0.868 | 1.59 | -0.0903 | 1.98 | 0.629 | 3.02
11 | TATGCTAGGTCAGTTGGTCAGCTAACGAGCTGCC | 0.676 | 1.92 | 0.835 | 0.423 | 1.02 | 1.46 | 1.17 | 1.26 | 0.0933 | 0.733 | 1.61 | 2.75 | 1.5 | 0.759 | 0.0439 | 0.247 | -0.553 | 0.47 | -0.649 | 3.04
12 | ACTCGGAGGACAAAGGTCAGAGGTACGCCAGTGA | 4.04 | 4.06 | 1.7 | 3.26 | -0.137 | 5.14 | 7.26 | 6.74 | 4.88 | 7.16 | 0.77 | 3.42 | 0.61 | 0.441 | 3.17 | 3.86 | 0.587 | 4.61 | 0.603 | 4.43
13 | AGAATGCGGTTATACGTAGATCAGGGAAGAAAGT | -0.295 | 0.056 | -0.263 | -0.408 | -0.59 | -0.235 | 0.152 | -0.304 | -0.0964 | -0.139 | -0.0715 | -0.172 | -0.724 | -0.259 | -0.759 | -0.417 | -0.318 | -0.261 | -0.54 | -0.164
14 | TGAATGAGGTTACAGATCAGGGAACGTGGCGTCG | 1.82 | 1.45 | -0.368 | 0.694 | 0.104 | 2.94 | 2.65 | 3.06 | 1.45 | 2.65 | 2.62 | 3.25 | 0.697 | 0.0776 | 0.777 | 0.892 | -0.64 | 1.67 | 0.0673 | 1.9
15 | CCGAATGGGGCATAAGGTTACCATAAGCCAGCCC | 0.489 | 2.03 | -0.224 | 0.966 | -0.843 | 2.15 | 2.29 | 3.95 | 1.7 | 3.62 | 0.417 | 1.24 | -1.29 | -1.15 | 0.844 | 0.477 | -0.466 | 1.55 | -0.315 | 1.79
